Test results: the antibiotic and cytotoxicity screens of Wong et al. (2023)
Among all 39,000 compounds or so, about 3,300 (8.5%) were called active. The list comes from a sample in which actives are over-represented; it also holds similar structures and randomly drawn compounds.

What follows are compounds tested on HepG2 (assay: cytotoxicity call (relative viability < 0.9)). Settings: 10 µM.

Structure (SMILES)	cytotoxicity call
C[C@H](CO)N1C[C@H](C)[C@H](CN(C)Cc2ccc(Oc3ccccc3)cc2)Oc2ccc(NC(=O)Nc3ccccc3)cc2C1=O	inactive
COc1ccc([Si](C)(C)[C@H]2[C@H](CC(=O)N3Cc4ccccc4C[C@H]3CO)O[C@@]3(C(=O)N(C)c4c(Br)cc(C)cc43)[C@@H]2C)cc1	inactive
COc1ccc(NC(=O)Nc2ccc3c(c2)CC(=O)N([C@H](C)CO)C[C@@H](C)[C@@H](CN(C)Cc2ccc(Oc4ccccc4)cc2)O3)cc1	active
C[C@H]1CCCCO[C@@H](CN(C)C(=O)c2ccncc2)[C@@H](C)CN([C@@H](C)CO)C(=O)c2cc(NS(=O)(=O)c3ccc(Cl)cc3)ccc2O1	inactive
COc1ccc(S(=O)(=O)Nc2ccc3c(c2)CC(=O)N([C@H](C)CO)C[C@@H](C)[C@@H](CN(C)C(=O)Nc2c(C)noc2C)O3)cc1	inactive
OC[C@@H]1CC[C@@H]2O[C@H](CCc3ccc(C#Cc4ccccc4)cc3)[C@H](n3cc(-c4ccccc4)nn3)C[C@@H]2O1	inactive
C[C@@H]1CCCCO[C@@H](CN(C)Cc2ccncc2)[C@@H](C)CN([C@@H](C)CO)C(=O)c2cc(NC(=O)C3CCCCC3)ccc2O1	inactive
C[C@@H]1CCCCO[C@@H](CN(C)S(=O)(=O)c2ccccc2)[C@@H](C)CN([C@H](C)CO)C(=O)c2cc(NC(=O)Nc3ccc(C(F)(F)F)cc3)ccc2O1	inactive
CC(=O)N[C@@H](Cc1ccccc1)C(=O)NN	inactive
CO[C@H]1CN(C)C(=O)c2ccc(NS(=O)(=O)c3cn(C)cn3)cc2OC[C@H](C)N(Cc2cccc(F)c2)C[C@H]1C	inactive
O=C(COc1ccccc1)N1CCNC1=O	inactive
O=C(CCCCCCC(=O)Nc1ccccc1)NO	active
C=CCC[C@H](Cc1ccc(F)cc1)C(=O)OC[C@H](Cc1c[nH]c2ccccc12)NC(=O)[C@H](CC=C)CC(=O)N[C@@H](CO)Cc1ccccc1	inactive
COc1ccc(NC(=O)Nc2ccc3c(c2)C(=O)N([C@H](C)CO)C[C@H](C)[C@H](CN(C)Cc2ccncc2)OCCCC[C@@H](C)O3)cc1	inactive
COc1cc(OC)nc([C@@H](NC(=O)C2CCN(CCN3C(=O)c4ccccc4C3=O)CC2)c2ccc(F)cc2)n1	inactive
O=C(Nc1ccc(-c2nc3ccc(NC(=O)c4ccc(NC(=O)c5cccc6ccccc56)cc4)cc3[nH]2)cc1)c1ccc(NC(=O)c2cccc3ccccc23)cc1	inactive
COc1ccc(S(=O)(=O)Nc2cccc3c2O[C@@H](CN(C)C(=O)Nc2c(C)noc2C)[C@H](C)CN([C@@H](C)CO)C3=O)cc1	inactive
C[C@H]1CCCCO[C@H](CN(C)C(=O)C2CCCCC2)[C@@H](C)CN([C@@H](C)CO)C(=O)c2cc(NC(=O)CCC(F)(F)F)ccc2O1	inactive
C[C@@H]1CCCCO[C@@H](CN(C)S(=O)(=O)c2cccs2)[C@@H](C)CN([C@H](C)CO)C(=O)c2cc(NC(=O)CCC(F)(F)F)ccc2O1	inactive
Cc1ccc(S(=O)(=O)Nc2ccc3c(c2)C(=O)N([C@@H](C)CO)C[C@@H](C)[C@H](CN(C)Cc2ccc(-c4ccccc4)cc2)O3)cc1	inactive
C[C@H]1CCCCO[C@H](CN(C)C(=O)Nc2ccc(F)cc2)[C@@H](C)CN([C@@H](C)CO)C(=O)c2cc(NC(=O)c3ccncc3)ccc2O1	inactive
COc1ccc(-c2cc(=O)c3c(OC)cc(OC)cc3o2)cc1	inactive

Structure (SMILES)	cytotoxicity call
COc1ccc(S(=O)(=O)Nc2ccc3c(c2)C(=O)N([C@@H](C)CO)C[C@H](C)[C@H](CN(C)C(=O)Nc2cccc4ccccc24)OCCCC[C@H](C)O3)cc1	active
Cc1ccc(S(=O)(=O)Nc2ccc3c(c2)C(=O)N([C@H](C)CO)C[C@@H](C)[C@H](CN(C)Cc2ccc(C(F)(F)F)cc2)OCCCC[C@H](C)O3)cc1	active
C[C@H]1CN([C@@H](C)CO)C(=O)c2cc(C#Cc3ccccc3)cnc2O[C@@H]1CN(C)S(=O)(=O)c1ccccc1F	inactive
CN(C)CC(=O)N[C@H]1CC[C@@H](CCNC(=O)C2CCC2)O[C@H]1CO	inactive
C[C@H]1CN([C@@H](C)CO)C(=O)CCCn2nncc2CO[C@H]1CN(C)Cc1ccc2c(c1)OCCN2C	inactive
O[C@@H](Cc1ccccc1)[C@@H](/C=C/C1CC1)N(CC#Cc1ccccc1)Cc1ccccc1Br	inactive
CC(O)C(N)C(=O)O (centres undefined)	inactive
COc1ccc([Si](C)(C)[C@@H]2[C@@H](CCn3cc(CCO)nn3)O[C@]3(C(=O)N(Cc4ccc(N5C(=O)c6cccc7cccc5c67)cc4)c4ccccc43)[C@H]2C)cc1	active
Cc1ccc(S(=O)(=O)Nc2ccc3c(c2)C(=O)N([C@@H](C)CO)C[C@H](C)[C@H](CN(C)Cc2ccc(Cl)c(Cl)c2)O3)cc1	inactive
C[C@H](CO)N1C[C@H](C)[C@H](CN(C)C(=O)Nc2ccc(C(F)(F)F)cc2)OCCCC[C@H](C)Oc2ccc(NS(=O)(=O)c3cccs3)cc2C1=O	active
Cc1noc(C)c1NC(=O)N(C)C[C@@H]1Oc2c(NS(=O)(=O)c3ccccc3)cccc2C(=O)N([C@@H](C)CO)C[C@H]1C	inactive
COc1ccc(CN(C)C[C@H]2Oc3c(NC(=O)CCCCCC(=O)Nc4ccccc4N)cccc3C(=O)N([C@@H](C)CO)C[C@@H]2C)cc1	active
CC(C)NC(=O)N(C)C[C@@H]1Oc2c(NC(=O)C3CCOCC3)cccc2C(=O)N([C@@H](C)CO)C[C@@H]1C	inactive
CC1(C)CC(=O)c2c(C(F)(F)F)nn(-c3ccc(C(N)=O)c(O[C@H]4CC[C@H](N)CC4)c3)c2C1	inactive
C[C@@H]1CN([C@@H](C)CO)C(=O)c2cc(NC(=O)Nc3ccc(F)cc3)ccc2O[C@@H](C)CCCCO[C@@H]1CN(C)Cc1ccccc1	active
C[C@@H]1CN([C@H](C)CO)C(=O)c2cc(NC(=O)Cc3ccccc3)ccc2O[C@@H]1CN(C)Cc1ccc(Cl)c(Cl)c1	inactive
CN(C)CC(=O)N[C@H]1CC[C@H](CCNC(=O)C2CCC2)O[C@H]1CO	inactive
C[C@@H]1CN([C@@H](C)CO)C(=O)Cc2cc(NC(=O)Nc3ccccc3)ccc2O[C@H]1CN(C)Cc1ccc(Cl)c(Cl)c1	inactive
C[C@@H]1CCCCO[C@H](CN(C)S(=O)(=O)c2ccc(Cl)cc2)[C@@H](C)CN([C@@H](C)CO)C(=O)c2cc(NC(=O)c3ccncc3)ccc2O1	active
COc1ccc2cc1/C=C\NC(=O)[C@H](Cc1ccccc1)NC(=O)[C@@H]1[C@H](CCN1C(=O)[C@@H](NC(=O)[C@@H](C)N(C)C)C(C)C)O2	inactive
C[C@@H]1CN([C@H](C)CO)C(=O)Cc2cc(NC(=O)Nc3ccc(C(F)(F)F)cc3)ccc2O[C@@H]1CN(C)Cc1ccc(C(=O)Nc2ccccc2N)cc1	active
COc1ccccc1S(=O)(=O)N(C)C[C@H]1OCc2cn(nn2)CCCC(=O)N([C@@H](C)CO)C[C@@H]1C	inactive

Structure (SMILES)	cytotoxicity call
CC(C)NC(=O)Nc1cccc2c1O[C@@H](CN(C)S(=O)(=O)c1ccc(F)cc1)[C@@H](C)CN([C@@H](C)CO)C2=O	inactive
O=c1nc[nH]c2ncccc12	inactive
Nc1ncnc2c1ncn2[C@@H]1O[C@H](CO)[C@@H](O)[C@@H]1O	inactive
Cc1ccc(S(=O)(=O)N(C)C[C@H]2Oc3c(NS(=O)(=O)c4cccs4)cccc3C(=O)N([C@H](C)CO)C[C@H]2C)cc1	inactive
CC(C)NC(=O)N(C)C[C@H]1Oc2ccc(NC(=O)C3CCCCC3)cc2CC(=O)N([C@H](C)CO)C[C@@H]1C	active
CC(=O)NCCCC[C@@H]1NC(=O)[C@H]2C[C@@H](C(=O)NCCCC[N+](C)(C)C)[C@@H](c3ccc(O)cc3)N2C1=O	active
C[C@H]1CN([C@@H](C)CO)C(=O)Cc2cc(NC(=O)Nc3ccc(C(F)(F)F)cc3)ccc2O[C@H]1CN(C)Cc1ccc(Oc2ccccc2)cc1	active
COc1ccc(CN(C)C[C@H]2OCCCC[C@@H](C)Oc3ccc(NC(=O)Nc4ccc(OC)cc4)cc3C(=O)N([C@@H](C)CO)C[C@H]2C)cc1	active
C[C@@H]1CCCCO[C@H](CN(C)C(=O)Nc2ccc(C(F)(F)F)cc2)[C@@H](C)CN([C@H](C)CO)C(=O)c2cc(NS(=O)(=O)c3cccs3)ccc2O1	inactive
C[C@H]1CN([C@@H](C)CO)C(=O)Cc2cc(NC(=O)NC3CCCCC3)ccc2O[C@H]1CN(C)Cc1ccc(-c2ccccc2)cc1	inactive
C[C@H](CO)N1C[C@H](C)[C@H](CN(C)CC2CCCCC2)OCCCC[C@H](C)Oc2ccc(NS(=O)(=O)c3ccc(F)cc3)cc2C1=O	active
CCCCCCCCCCCCC[N+](C)(C)Cc1ccccc1.O.[Cl-]	active
Cc1ccc(S(=O)(=O)N2C[C@H](O)COC[C@@H]3O[C@H](CC(=O)N4CCc5ccccc5C4)CC[C@H]32)cc1	inactive
COc1ccc(NC(=O)Nc2ccc3c(c2)C(=O)N([C@@H](C)CO)C[C@@H](C)[C@@H](CN(C)Cc2ccccc2)OCCCC[C@@H](C)O3)cc1	active
C[C@@H]1CN([C@@H](C)CO)C(=O)Cc2cc(NC(=O)Cc3ccccc3)ccc2O[C@H]1CN(C)Cc1ccc(-c2ccccc2)cc1	inactive
CCN(CCCc1ccccc1)CCCc1ccccc1.O=C(O)CC(O)(CC(=O)O)C(=O)O	inactive
C[C@H]1CN([C@@H](C)CO)C(=O)c2cc(NS(=O)(=O)c3cccs3)ccc2O[C@H]1CN(C)S(C)(=O)=O	inactive
C=CCC[C@@H](Cc1ccc(F)cc1)C(=O)OC[C@@H](Cc1ccccc1)NC(=O)[C@H](CC=C)CC(=O)N(CCO)Cc1ccccc1	inactive
COc1ccc(NC(=O)N(C)C[C@@H]2Oc3ccc(NC(=O)C4CC4)cc3C(=O)N([C@H](C)CO)C[C@@H]2C)cc1	inactive
C[C@@H]1CN([C@H](C)CO)C(=O)c2cccc(N(C)C)c2O[C@H]1CN(C)S(C)(=O)=O	inactive
